TRPM1 prom inh: inhibitors of MITF-driven TRPM1 promoter in melanoma cells | AID 488899 | inhibition, % at 12.5 µM | 330,000 tested, 0.83% active | SK-MEL-5 TRPM1 promoter luciferase, 24 h;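 active = mean inhibition across replicates of 60% or more, whatever share of single replicates reaches that level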
HIF-2a inh: HIF-2a inhibition; 786-0 RCC cells HIF-2a reporter, luciferase luminescence, overnight; inhibition, % at 18.8 µM; 360,000 tested, 0.72% active; AID 624352;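 active = inhibition of the luminescence signal of 40% or more relative to plate controls, in a single-dose primary screen at 18.75 µM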
CF NFkB inh: inhibitors of cystic fibrosis induced NF-kB; KKLEB NF-kB-GFP reporter, PAF-induced, GFP fluorescence overnight; inhibition, % at 5 µM; 360,000 tested, 0.86% active;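 active = at least 50% inhibition at 5 µM, scaled per plate between neutral and stimulator controls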;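 also: PAF is a Pseudomonas aeruginosa culture filtrate used as stimulus; plate controls were PAF-stimulated DMSO wells for no effect and unstimulated DMSO wells for full effect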
Beta2AR agonist: agonists of human beta-2 adrenergic receptor inducing internalization | P07550 | Am2.2-beta2AR cells, FAP receptor internalization, flow cytometry | response, % (no concentration beside the values) | 340,000 tested, 0.43% active | AID 504454;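 active = response above a set limit, near 3 SD of response in nonfluorescent compounds, cut at about 42% in these data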
Target sequence (P07550 whole entry, looked up): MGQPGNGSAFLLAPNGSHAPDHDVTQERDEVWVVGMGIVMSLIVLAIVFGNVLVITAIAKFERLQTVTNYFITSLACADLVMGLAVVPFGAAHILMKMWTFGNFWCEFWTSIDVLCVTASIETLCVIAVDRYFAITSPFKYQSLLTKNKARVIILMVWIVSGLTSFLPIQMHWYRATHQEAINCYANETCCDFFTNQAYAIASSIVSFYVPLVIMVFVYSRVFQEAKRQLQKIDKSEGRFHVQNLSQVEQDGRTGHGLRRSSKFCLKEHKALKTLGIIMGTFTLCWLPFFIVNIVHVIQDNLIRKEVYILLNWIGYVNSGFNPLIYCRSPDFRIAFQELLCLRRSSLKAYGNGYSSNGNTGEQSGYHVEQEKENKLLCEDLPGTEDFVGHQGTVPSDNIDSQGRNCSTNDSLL
KKLEB cytotox: CF airway cell cytotoxicity counter-screen | KKLEB CF airway cells viability, ATPlite luminescence, overnight; active compounds read low; cells stimulated with P. aeruginosa culture filtrate | activity change (cytotoxicity), % at 5 µM | 360,000 tested, 0.36% active;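 active = corrected activity change at or below -50% at 5 µM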
Peg3 promoter: Peg3 promoter activity inhibition; HeLa PEG-Prom luciferase reporter, luminescence, overnight; inhibition, % at 20 µM; 360,000 tested, 1.7% active; AID 588405;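 active = inhibition of at least 50% at 20 µM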
Starred values were filed as active, the others as inactive; · = no result shown. Most compounds without a hit are left out; they make up all but 2.8% or so of the library.

SMILES	TRPM1 prom inh	HIF-2a inh	CF NFkB inh	Beta2AR agonist	KKLEB cytotox	Peg3 promoter
CC(=O)[C@@]1(O)CC[C@H]2[C@@H]3CCC4=CC(=O)CC[C@]4(C)[C@H]3[C@@H](O)C[C@@]21C	-10	20	48	14	30	-13
CCOC(=O)c1c(OCC)[nH]c2c1cc(O)c1ccccc12	12	-19	85*	3	-22	-16
CCN1CCN(CCCNC(=O)c2ccc(/C=C3/Oc4ccccc4N(Cc4cccc(C)c4)C3=O)cc2)CC1	76*	4	20	31	-40	75*
CCOC(=O)[C@]12CCC=C1N(Cc1ccc(Cl)cc1Cl)C(=O)[C@H](CC(=O)NCCCN1CCCC1=O)C2	·	0	·	·	·	·
Cc1cc(N2CCN(C)CC2)nc2ccc(NC(=S)N3CCN(c4ccc(Cl)cc4)CC3)cc12	-9	8	2	2	-1	-27
O=C(c1ccccc1)c1ccccc1N1C(=O)C=CC1=O	43	25	78*	-16	-9	104*
CCNC1=C(Cl)C(=O)c2ccccc2C1=O	74*	67*	6	-4	-11	-1
COC(=O)[C@H](Cc1ccccc1)NC(=O)/C=C/[C@H]1O[C@@H](n2cc(C)c(=O)[nH]c2=O)C[C@@H]1O	·	22	9	·	-3	-5
Cc1ccc(C)c(S(=O)(=O)N2CCCCC2CCNC(=O)C(=O)NC2CCCC2)c1 (stereo unspecified)	10	17	17	-7	-19	27
CCCCCCCC[n+]1cccc(C(=O)N(CC)CC)c1	14	18	7	-6	-5	14
CC(C)[C@H](NC(=O)OC(C)(C)C)c1cc(C(=O)N(C)CCN(C)C)c(N)s1	·	12	·	·	·	·
CCOC(=O)c1c(NC(=O)CSc2nnnn2-c2ccccc2)sc2c1CC(C)(C)NC2(C)C	-4	3	8	11	-17	55*
COc1ccc(C(=O)N=c2sc3c(C)ccc(OC)c3n2C)cc1OC	-97	-383	9	47*	10	-147
COc1ccc2c(c1)N(C)/C(=C/c1cccc[n+]1C)S2	21	0	-54	-171	2	64*
COc1ccc(CCNC2=C(Cl)C(=O)N(CCc3ccc(OC)c(OC)c3)C2=O)cc1OC	49	20	-2	22	-12	80*
Cc1cc(C)c(NC(=O)CN(C)CC(=O)Nc2cccc(S(=O)(=O)N(C)c3ccccc3)c2)c(C)c1	11	3	11	25	-3	58*
Cn1c(CNc2ccc(Cl)cc2)nc2ccccc21	-20	-272	-2	3	7	-249
COc1cc(/C=C(\C#N)c2nc3ccccc3[nH]2)cc(Br)c1OCc1ccc(F)cc1	-3	16	-2	-8	5	-6
COc1ccc2nc(C)cc(SCC(=O)N/N=C/c3ccccc3)c2c1	4	4	25	-2	-3	18
Cc1nn(-c2ccccc2)c(N2CCCC2)c1/C=N/NC(=O)c1cc(-c2cccnc2)nc2ccccc12	10	17	22	16	-7	46
CC(C)C[C@@H](CN1CCC[C@@H]1CN1C(=O)C(=O)NC[C@@H]1Cc1ccccc1)N1C[C@H](Cc2ccccc2)N(CC2CCCCC2)C(=O)C1=O	·	-65	·	·	·	·
O=C(Nc1nnc([C@H]2C[C@H](O)[C@@H](CO)O2)s1)Nc1ccccc1C(F)(F)F	·	8	-2	·	-6	7
CCN(CC)C(=O)C1=C(C)N(Cc2ccc(C(C)(C)C)cc2)C(=O)C(CC(=O)NCc2cccs2)C1 (stereo unspecified)	·	-26	7	·	-11	6
COc1ccc2cc(C)c3nnc(SCC(=O)Nc4nc(-c5ccc(F)cc5)cs4)n3c2c1	38	-7	22	2	-42	66*
COc1ccc(CCNC(=O)c2ccc3c(c2)N(Cc2ccccc2)CCS3)cc1OC	13	3	16	9	-3	55*
SMILES	TRPM1 prom inh	HIF-2a inh	CF NFkB inh	Beta2AR agonist	KKLEB cytotox	Peg3 promoter
CCc1cc2c(-c3ccccc3)cc(=O)oc2cc1OCC(C)=O	2	-9	4	-14	0	11
CCOc1ccc(CCN2C(=S)N([C@@H](CC(C)C)CN3CCC[C@@H]3CN3C(=S)NC[C@@H]3CC(C)C)C[C@@H]2Cc2ccc(O)cc2)cc1	·	-15	36	·	-8	19
CC(=O)c1cccc(Nc2ncnc3ccc(Br)cc23)c1	2	21	46	12	-11	23
Cn1nc(N)c2c(-c3ccc(Cl)cc3)c(C#N)c(N)nc21	4	29	35	-3	-7	7
N=c1n(Cc2ccccc2)c2ccccc2n1CC(O)COc1ccccc1 (stereo unspecified)	38	6	16	25	-18	71*
CCOC(=O)N/N=C/c1c(C)nn(-c2ccccc2Cl)c1Cl	-46	-223	-13	-5	-7	-210
COc1ccc(CN2C(=O)/C(=C/c3ccncc3)SC2=S)cc1	10	43*	45	9	-18	67*
COC1CC(=O)C2OC(c3ccccc3)OCC2O1 (stereo unspecified)	·	-4	-17	·	13	-2
CC(C)(C)NC(=O)C1c2ccccc2OCC(=O)N1Cc1ccco1 (stereo unspecified)	·	-2	·	·	·	·
COc1ccccc1NC(=O)c1cc2c(CO)cnc(C)c2oc1=Nc1cccc(C(N)=O)c1	-1	-87	0	58*	-19	40
Cc1cccc(N2CCN(C(=S)Nc3ccc4nc(N5CCN(C)CC5)cc(C)c4c3)CC2C)c1 (stereo unspecified)	47	11	10	15	-39	76*
O=C(Nc1cc(Cl)ccc1-n1cncn1)c1ccc([N+](=O)[O-])s1	62*	25	-21	-14	2	37
COc1ccc(N(C(=O)Cn2nnc(-c3ccccc3F)n2)C(C(=O)NCC2CCCO2)c2ccc(Cl)cc2)cc1 (stereo unspecified)	12	21	-11	8	2	58*
CCOC(=O)c1cc(C#N)c(SC)nc1C	-6	12	-3	4	-1	10
COC1=C(OC)C(=O)C(Sc2ccc3ccccc3c2)=CC1=O	33	49*	-13	16	4	64*
N=c1c2c(n(Cc3ccc(Cl)cc3)c3c1CCC3)CCC2	64*	6	30	13	-14	26

Assay outcomes (PubChem)
